This is one part of a sample in which hits are shown more often than they occur.
ERK EGF block: EGF-driven ERK pathway inhibition; 130,000 compounds, 0.41% hits; Potency, µM (series often up to 11.5 µM), for inactives: at the top dose activity change, negative = inhibition, actives largely listed as inhibitors; AID 1454; HEK293-V1b, EGF-stimulated phospho-ERK AlphaScreen; active = well fitted inhibition curve with a large enough effect;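 also: plate controls were stimulated vehicle wells for no effect and unstimulated vehicle basal for full effect; nearly all actives have a fitted effect of over 55% in size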
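Readout: AlphaScreen signal for phosphorylated ERK in lysed HEK293 cells stably expressing V1b. Stimulus 25 nM EGF, 5 min, following 30 min compound exposure. Data scaled to DMSO basal and full EGF activation.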
The depositor's hits bear a star; ! = a repeat was not active; [ ] = dose if it differs, or a comment. Potency is read from the fitted curve at half-maximal effect.

SMILES	ERK EGF block
CC(=O)OC1CCC23CC1(C)CCC2C(C)(C)CC3OC(C)=O (centres undefined)	26%
CC(C)C[C@@H](CC(=O)N[C@@H](CCC(=O)O)CC(=O)O)NC(=O)[C@@H]1CCCC[C@H]1NC(=O)C[C@H](CCCN)NC(=O)C[C@H](CO)NC(=O)[C@@H]1CCCC[C@H]1N	-7%
COc1ccc2cc(S(=O)(=O)N3CCCCCC3)ccc2c1	-15%
COCC(=O)N1CCC2(CCCN(c3ccc(-c4ccccc4)cc3)C2)CC1	17%
c1ccc(Nc2ncnc3ccc(-c4ccc5c(c4)OCO5)cc23)cc1	2.8µM*
Oc1ccc(/C=N/n2cnn(Cc3ccccc3Cl)c2=S)c(O)c1	-8%
O=c1c(-c2ccccc2)nc2cnc(N3CCNCC3)nc2n1C1CC1	5%
O=C(O)c1cc(O)c2c(c1)[C@H]([C@H]1c3cc(C(=O)O)cc(O)c3C(=O)c3c(O[C@@H]4OC(CO)C(O)C(O)C4O)cccc31)c1cccc(O[C@@H]3OC(CO)C(O)C(O)C3O)c1C2=O (some centres undefined)	-2%
O=C(c1ccc(Cl)cc1)C1CCCN(Cc2cccn2-c2cccnc2)C1 (centres undefined)	-5%
COc1cccc(C(=O)Oc2ccccc2/C=C\C(=O)c2cc3ccccc3o2)c1	17%
C/C(=N\Nc1cc(C)nc(NCc2ccccc2)n1)c1cccc([N+](=O)[O-])c1	-7%[57.5 µM]
Cn1c(=O)cc2c3c(c(N4CCCCC4)ccc31)C(=O)c1ccccc1-2	22µM*
C=CCC(O)c1ccccc1 (centres undefined)	-8%
NC(=O)c1ccc(N=Nc2c(-c3ccccc3)[nH]n(-c3ccccc3)c2=O)cc1	-7%
COc1ccc(N2CCC(CNC(=S)Nc3ccc(C)cc3C)C2)cc1 (centres undefined)	14µM*
C[C@]12C[C@@](C)(C=C1/C=C/c1ccc(C(F)(F)F)cc1)C(=O)C[C@H]2c1ccc(C(F)(F)F)cc1	4%
Nc1c2ccccc2nc2ccccc12	10%
COc1ccc(Nc2c(-c3ccc(OC)cc3)nc3cnccn23)cc1	7%
O=C(c1ccncc1)N1CCC2(CCN(Cc3ccncc3)CC2)CC1	11%
CCCCC[C@H](O)/C=C/C=C\C/C=C\CCCCC(=O)O	-4%
c1ccc(CNc2oc(-c3ccccc3)nc2-c2ccccc2)cc1	-12%
O=S(=O)(Nc1ccc(N2CCCCC2)cc1)c1ccccc1	3%
CCOC(=O)CC(CC(C)=O)C(=O)OCC (centres undefined)	-9%
COc1cccc(/C=N/Nc2ncnc(Cl)c2N)c1O	-4%
N#Cc1cccc(NC(=O)CSc2nnc(-c3n[nH]c4ccccc34)o2)c1	32µM*
SMILES	ERK EGF block
Cc1ccc(C(=O)Cn2c3c(sc2=N)CCCC3)cc1	5%
Cc1ccc(SC[C@H](c2ccccc2)N2CCN(C)CCC2=O)cc1	-16%[57.5 µM]
CC(C)(C)c1ccc(S(=O)(=O)/C=C\C#N)cc1	4%
COc1ccc(-c2[nH]ncc2-c2csc(C)n2)c(O)c1	-5%
CCCCC[C@H](O)/C=C/C=C\CCCCCCCCCC(=O)O	-18%
Cc1csc2ncnc(N3CCN(C(=O)Nc4ccc(OC(F)(F)F)cc4)CC3)c12	28µM*
O=C(c1ccco1)N1CCC2(CCCN(c3ncccn3)C2)CC1	10%
CCCN1C(=O)/C(=C2\SC(=S)N(c3c(C)n(C)n(-c4ccccc4)c3=O)C2=O)c2ccccc21	-7%[57.5 µM]
CC(NCCc1ccc(O)cc1)C(O)c1ccc(O)cc1 (centres undefined)	-3%
O=C(/C=C/c1ccco1)Nc1nc(-c2ccccn2)cs1	1%
O=[N+]([O-])c1cccc(-c2ccc(C(=S)N3CCOCC3)o2)c1	2%
C/C(=N\N(C)C)C1=C(O)c2ccccc2C1=O	3%
O=C(COc1ccccc1Cl)NC(=S)Nc1ccc(CN2CCOCC2)cc1	-12%
COc1cc(CCN2C(=O)N[C@@H](c3ccccc3)C(C(C)=O)=C2C)cc(OC)c1OC	5%
CC(C)(C)OC(=O)NCCCCC1=CC2=CC(=O)C(C)(OC(=O)C3CCCC3)C(=O)C2=CO1 (centres undefined)	-4%
CNCC[C@H](Oc1ccccc1OC)c1ccccc1	13%
O=[N+]([O-])c1ccc(O)c(Nc2ncnc3ccccc23)c1	-16%
COC(=O)CN1C(=S)N(c2ccc(OC)cc2)C(=O)/C1=C/c1ccc(OC)cc1	-10%
C#C[C@]1(O)CC[C@H]2C3CCC4=Cc5oncc5CC4(C)C3CCC21C (some centres undefined)	19%
Cc1[nH]c(N=Nc2ccccc2)nc1N=Nc1ccccc1	22µM*
Cc1cc(C)nc(S/C=C/C(=O)c2ccccc2F)n1	28µM*
C#Cc1cccc(NC(=O)CSc2nnc(-c3ccc(C(F)(F)F)cn3)o2)c1	1%[57.5 µM]
CCCOc1ccc(/C=N/NC(=S)Nc2ccccc2[N+](=O)[O-])c(O)c1	2%
COc1ccc(C2Oc3cc(OC)cc(OC)c3CC2O)cc1 (centres undefined)	16%
c1cncc(CNc2ncnc3sc4c(c23)CCCC4)c1	-11%
SMILES	ERK EGF block
COc1ccc(C2c3ccc4ccccc4c3Oc3ncn(CCCO)c(=N)c32)cc1OC (centres undefined)	-10%[57.5 µM]
Cc1ccc2c(Cl)c(C(=O)Nc3ccc4c(c3)OCO4)sc2c1	0%
CCOC(=O)CNc1oc(-c2ccccc2)nc1-c1ccccc1	-3%
Cc1ccc(Nc2c(-c3ccccc3O)nc3cnccn23)cc1	25µM*
COc1ccccc1NC1=C(N2CCCCC2)C(=O)c2ccccc2C1=O	25µM*
N=c1c2c(ncn1CCCO)Oc1c(ccc3ccccc13)C2c1ccccc1 (centres undefined)	-11%[57.5 µM]
O=C1/C(=C/c2ccc(O)c(O)c2)SC(=S)N1Nc1ccccc1	13µM*
COc1cc(=O)n(C)c2c(OC[C@@H](O)C(C)(C)O)cccc12	-1%[25.7 µM]
Cc1cccc(CNc2cc(-c3cccc(NS(C)(=O)=O)c3)ncn2)c1	17%
COC(=O)[C@@H]1C[C@@]2(O)[C@H](O)[C@H](O)[C@H](O)C[C@H]2N1Cc1ccc(N2CCN(C)CC2)cc1	2%
CN(C)S(=O)(=O)c1ccc(-c2csc(N/N=C/c3ccc(O)cc3)n2)cc1	11µM*
COc1ccc(-c2cn[nH]c2-c2ccc(OCc3ccccc3)cc2O)cc1OC	22µM*
O=C(O)c1cccc(NC2=C(N3CCOCC3)C(=O)c3ccccc3C2=O)c1	6%[57.5 µM]
C#C[C@]1(O)CC[C@@H]2[C@H]3CCC4=Cc5oncc5C[C@]4(C)[C@@H]3CC[C@@]21C	-4%[25.7 µM]
O=c1c2[nH]c3ccc(F)cc3c2ncn1CCC1=CCCCC1	-1%[57.5 µM]
Cc1cccc(OCC(=O)N2CCN(c3nnc(-c4ccccc4)c4ccccc34)CC2)c1	-10%[57.5 µM]
CCN(CC)S(=O)(=O)c1cccc(NC(=O)c2cncc(Br)c2)c1	-7%
COC(=O)[C@@]1(Cc2ccc(OC)cc2)[C@@H]2C(=CC(=O)[C@H]2CC(=O)C(=O)N2CCCC2)CN1C(=O)c1ccccc1	-5%
CCN(CC)S(=O)(=O)c1cc(NC(=O)Cn2ncc(Cl)c(Cl)c2=O)ccc1C	20µM*
Nc1nc(-c2ccc([N+](=O)[O-])cc2)c(C(=O)Nc2ccc(Cl)cc2)s1	10%[57.5 µM]
CCCC(CCC)=NNc1ccc(S(=O)(=O)Nc2ccccc2OC)cc1[N+](=O)[O-]	14µM*

Bioassay records from PubChem BioAssay.
